Results reported in PubChem BioAssay AID597 (National Center for Advancing Translational Sciences (NCATS), 2007).
About 60 (0.09%) of roughly 68,000 compounds were called active. The call rests on the fitted dose curve; in most records, active means well fitted curve in the direction sought with a large enough effect; inconclusive means small, poorly fitted or top-dose-only effect; inactive means flat fitted curve, though single readings scatter. A selection follows.

Assay: qHTS Assay for Epigenetic Modulators; further: % of control where 0% means no effect
Details: mouse C127i GFP locus derepression, cytometry, 30 h; series mostly up to 46.1 µM
From the text: NIH Molecular Libraries Screening Centers Network [MLSCN] NIH Chemical Genomics Center [NCGC] MLSCN Grant: 1 X01 MH079860-01 Assay Provider: Elisabeth D. Martinez, University of Texas SW Medical Center NCGC Assay Overview: The Locus Derepression assay detects the derepression of a GFP reporter that is stably integrated in a region of the genome of murine c127i mammary cells that is presumably silenced. GFP transcription in this construct is controlled by a CMV promoter, which normally is strong and constitutively active. However, this line was selected for lack of constitutive expression of the GFP protein. GFP production can be induced by incubating the cells with histone deacetylase or DNA methyltransferase inhibitors. Compounds that cause derepression of the locus to express GFP are identified by enumerating GFP positive cells using a laser-scanning microplate cytometer. For further details of this screen and follow-up characterization, see R.L. Johnson, W. Huang, A. Jadhav, C.P. Austin, J. Inglese, E.D. Martinez, A Quantitative High-Throughput Screen Identifies Potential Epigenetic Modulators of Gene Expression, Analytical Biochemistry (2008) 375(2):237-48.
NCGC Assay Protocol Summary: Two hundred and fifty cells in 5 uL per well were dispensed into black, clear-bottom 1536-well plates. Twenty-three nL compound was transferred to the assay plate and cells were incubated 30 hours at 37 C. Medium was removed, cells were washed two times with PBS, and GFP-positive cells were enumerated as fluorescent objects between the sizes of 20 to 120 um width and depth using an Acumen Explorer. Keywords: NIH Roadmap, MLSCN, MLI, MLSMR, qHTS, NCGC, qHTS, HDAC, DNMT, HAT, DNA methyltransferases, histone acetyl transferases, histone deacetylases

GFP derepression (activation), inactive:
Fc1ccccc1OCCCCn1cncn1
O=[n+]1c2c(n([O-])c3cc(Br)ccc31)CCC2
COC(=O)[C@H]1[C@H]2C[C@H]3c4[nH]c5ccccc5c4CCN3C[C@@H]2CC[C@@H]1O
CCOC(=O)c1cc2occc2n1CC(=O)N1CCN(C(=O)c2ccco2)CC1
Cc1cc2c(cc1C)NC1=C(N2)O[C@H](c2c[nH]c3ccc(COc4ccccc4)cc23)C1=O 2.2% [at 9.22 µM]
NC(=NC(=O)c1ccccc1)C1=C(O)CCC1=O
COc1ccc(-n2c(SC)nc(O)cc2=O)cc1
O=C(CSc1ncccn1)NC(=O)NCc1ccccc1
NCCCNCCCCN(CCCN)/[N+]([O-])=N/O
Cn1cccc1C(=O)N1CCC[C@@]2(CCN(Cc3nccs3)C2)C1 4.6% [at 9.22 µM]
COCCn1c(=O)c(-c2ccccc2)nc2cnc(N3CCOCC3)nc21 -2.7% [at 9.22 µM]
Cn1c(=NC(=O)CSCC(=O)N2CCOCC2)sc2ccccc21
Cc1ccc2[nH]c(=O)c(COC(=O)c3ccccn3)cc2c1
CCOC(=O)c1[nH]c2ccc(C)cc2c1N=C(C)N(C)C
Cc1cc(C(=O)CC#N)c(C)n1CC(F)(F)F
Cc1ccc(NC(=O)c2cccc(N(C)C)c2)cc1NC(=O)c1ccc(O)cc1
CCON=C1C(C)(C)C(C)(C)C(C)(C)C1(C)C 6.6% [at 9.22 µM]
Cc1ccc(S(=O)(=O)N(C)CC(=O)N2CCc3ccccc32)cc1
COc1cccc(-c2cc(NCCc3c[nH]c4ccc(OC)cc34)ncn2)c1 5.1% [at 9.22 µM]
CC(C)c1ccc2c(c1)c(SC(C)(C)C)c(CC(C)(C)C(=O)O)n2Cc1ccc(Cl)cc1
C#CCCCCCCCCCCCCCCCC(=O)O
N#CCCn1c(=O)c(-c2cc(F)cc(F)c2)nc2cnc(Oc3ccccc3)nc21 -4.9% [at 9.22 µM]
CCOc1cccc(NC(=O)CC#N)c1
O=C1c2ccccc2C(Nc2ccc3c(c2)OCCO3)N1Cc1ccco1 (stereo not drawn)
CCNCCCNCCCNCCCNCC
N#CC1=C(SCc2ccccc2)NC(=O)C(C#N)C12CCCC2 (stereo not drawn)
O=C(c1cccc(F)c1)N1CCC2(CC1)CCN(c1ccccc1)CC2 -1.6% [at 9.22 µM]
COc1ccc(OCC(=O)OCC(=O)Nc2ccc(S(=O)(=O)N3CCCCC3)cc2)cc1
O=S(=O)(O)c1ccc(O)c2ncccc12.O=S(=O)(O)c1ccc(O)c2ncccc12.[Zn] 2.3% [at 9.22 µM]
Cc1cccc(CNc2ccnc(-c3cccnc3)n2)c1 0% [at 9.22 µM]
N#CCCN1CCN(S(=O)(=O)c2ccc(S(=O)(=O)NC3CCCCC3)cc2)CC1
Cc1ccc(-c2nn(CC(C)(C)C)c3ncnc(N)c23)cc1
CCn1c(Cc2ccccc2)nnc1SCC(=O)Nc1ccccc1
CCc1c(C)[nH]c(=S)c(C#N)c1C
COc1ccc(C)cc1NC(=O)CSc1nc(SC)ns1
CN(C)c1cc[n+](Cc2ccccc2)cc1
Nc1nnc(C2CCCC2)s1
CN(c1nc2ccccc2n2c(-c3ccco3)nnc12)S(=O)(=O)c1ccccc1
CN1CCN(CC(O)COCc2ccc3c(c2)OCO3)CC1 (stereo not drawn)
Cn1c(=O)c2cn(-c3cccc4ccccc34)cc2n(C)c1=O
CC(C)NC(=O)N1CC[C@@]2(CCCN(C(=O)c3cccc(F)c3)C2)C1 -0.9% [at 9.22 µM]
CC(=O)c1ccc(Oc2cc(C)nc(-n3nc(C)cc3C)n2)cc1
Cc1ccc(-c2nn(-c3ccccc3)cc2CN(Cc2ccccc2)C(=O)CCC(=O)O)o1
COc1ccc(N2CCN(Cc3cc(=O)oc4ccc5ccccc5c34)CC2)cc1
O=C(NCCCNC(=O)NC1CCCCC1)NC1CCCCC1
FC(F)(F)c1cccc(Nc2ncnc3ccccc23)c1
O=C1C2(c3ccccc3)CN(CCCO)CC1(c1ccccc1)CN(CCCO)C2
COC(=O)c1sc(=S)n(-c2ccccc2)c1N
CCCN1C(=O)C(NC(C)=O)c2cc(OC)ccc21 (stereo not drawn)
O=C(NCCc1ccco1)c1nn(Cc2ccccc2)c(=O)c2ccccc12
CC(C)(C)C(=O)CCN1C(=O)C2(OCCO2)c2ccccc21
CCC(C(=O)OCCN(CC)CC)c1ccccc1 (stereo not drawn)
Cc1cc(C)c2nc3c(c([C@H](O)[C@@H]4CCCCN4)c2c1)CC/C3=C/c1ccc(Cl)cc1 0% [at 9.22 µM]
CC1=CC(C)(C)N(C(=O)CSc2nnc(-c3ccccc3)o2)c2ccc(C)cc21
O=C(O)c1ccc(NS(=O)(=O)c2cccc3nsnc23)cc1
COc1ccccc1C(=O)NCCn1cc(SCC(=O)NCc2ccco2)c2ccccc21
O=C(Cn1[nH]c(=O)c2ccccc2c1=O)Nc1cccc(-c2nnc3n2CCCCC3)c1
COc1ccc(NC(=O)c2c(C)oc3c2CCCC3)cc1
CS(=O)(=O)N1CCC[C@@]2(CCN(c3ccncc3)C2)C1 0% [at 9.22 µM]
O=C(O)c1ccc(NC(=O)c2cccs2)cc1
O=C(Nc1ccc(Cl)cc1)c1ccsn1
COc1ccc(C2C3=C(CC(C)(C)CC3=O)Oc3ncn4nc(-c5cccnc5)nc4c32)cc1OC (stereo not drawn)
CN1CCN2c3ccccc3Cc3ccccc3[C@@H]2C1
O=C(CCCn1c(SCC(=O)c2ccc(F)cc2)nc2ccccc2c1=O)NCc1ccco1
COC(=O)[C@H](C)NC(=O)Nc1ccc(OC(F)(F)F)cc1
COC(=O)c1cnn2c(C(F)(F)F)cc(-c3ccco3)nc12
COc1ccc(-c2nnc(SC(=O)N3c4ccccc4Sc4ccccc43)o2)cc1
COc1ccccc1-c1nc(NCc2cccs2)c2ccccc2n1 0% [at 9.22 µM]
O=c1oc2c(CN3CCCCC3)c(O)ccc2c2c1CCCCC2
COc1ccc(C2N=C(N)N=C(N)N2c2ccccc2)cc1OC (stereo not drawn)
O=C(O)COc1c(Cl)cc(Cl)c2cccnc12 5.8% [at 9.22 µM]
CCn1c(SCC(=O)Nc2ccc3c(c2)OCCO3)nc2c(c1=O)SC(C)C2 (stereo not drawn)
Cn1c(=S)c2[nH]c(SCCCc3ccccc3)nc2n(C)c1=O -3.4% [at 9.22 µM]
COc1cccc(Cn2c(=O)c(-c3ccccc3)nc3cnc(OC)nc32)c1 10.8% [at 9.22 µM]
CCCC(C(=O)OCCN(CC)CC)(c1ccccc1)c1ccccc1
O=C(OCCN1CCOCC1)C1(c2ccccc2)CCCCC1
O=C(c1cc(C(F)(F)F)cc(C(F)(F)F)c1)N1CCC2(CCCN(Cc3ccncc3)C2)CC1 2.2% [at 9.22 µM]
O=C(O)CCC(=O)Nc1ccc(N2CCOCC2)cc1
COCCn1c(=O)c(-c2cc(F)cc(F)c2)nc2cnc(N3CCNCC3)nc21 -0.5% [at 9.22 µM]
CN(C)C(=O)c1ccc(-c2cncnc2Nc2ccccc2)cc1 5.7% [at 9.22 µM]
COc1ccc(NC(=O)CSc2nnc(-c3cccs3)n2Cc2ccco2)cc1OC
CCOC(=O)N1CCN(C(=O)c2n[nH]c(=O)c3ccccc23)CC1
CC(=O)Nc1ccc(S(=O)(=O)N2CCSCC2)cc1
CCOc1ccc(NS(=O)(=O)c2ccc(OCC(=O)NCCCOC)cc2)cc1
COc1ccc(C(=O)N/N=C2/C(=O)c3c(C)cc(C)cc3CC2(C)C)cc1 3.4% [at 9.22 µM]
N#Cc1cc2[nH]c(=O)c(=O)[nH]c2cc1[N+](=O)[O-]
N/C(=N\c1nc2ccccc2o1)NC(=O)C(Cc1ccccc1)N1C(=O)c2ccccc2C1=O (stereo not drawn)
CCCNS(=O)(=O)c1ccc(CCC(=O)NCc2cccnc2)cc1
Cc1nc2ccc(S(=O)(=O)NCC(=O)NCCN3CCCCC3C)cc2s1 (stereo not drawn)
N#Cc1cccc(-c2nc3cnc(N4CCNCC4)nc3n(C3CC3)c2=O)c1 -5% [at 9.22 µM]
COc1ccc(C2OC(=O)CC2C(=O)NC(C)C)cc1 (stereo not drawn)
O=C(NCC12CC3CC(C1)CC(CNC(=O)N1CCCC1)(C3)C2)N1CCCC1
C[C@]1(O)CC[C@H]2[C@H]3CC=C4N5CCN=C5CC[C@@]4(C)[C@H]3CC[C@@]21C -3.4% [at 9.22 µM]
COCCn1c(=O)c(C)nc2cnc(N(C)C)nc21 2.3% [at 9.22 µM]
CN1CCCc2cc(C#N)c(=O)[nH]c21
CCCc1[nH]nc2c1C(c1ccc(OC(=O)c3ccco3)cc1)C(C#N)=C(N)O2 (stereo not drawn)
CCCCOc1ccc(-c2nnc(-c3ccco3)o2)cc1
CC(C)NC(=O)N1CC[C@@]2(CCCN(C(=O)c3cccn3C)C2)C1 2.2% [at 9.22 µM]
O=S(=O)(NCc1ccc2c(c1)OCO2)c1cccc2nsnc12
COc1ccc(CNC(=O)c2c(C)cc(=O)oc2C)cc1OC
Cc1cccc(CC(=O)Nc2c3c(nn2-c2cccc(Cl)c2)CS(=O)C3)c1 (stereo not drawn)
Cc1nn(C)c(C)c1S(=O)(=O)N1CCc2ccccc21
Cc1nc2cnc(N3CCNCC3)nc2n(CCc2ccccc2)c1=O 8.1% [at 9.22 µM]
